Some structures have more than one record in an assay (separate samples or runs), and their calls can disagree. Active and inactive are the calls of the source. How the source made its calls, unless noted: active means hit-call score of the fitted dose curve at least 0.9, where 1 is the maximum; inactive means score below 0.9.
Experiments:
[1] = read-out: TIMP metallopeptidase inhibitor 2 (TIMP2), TIMP2 (gene 7077); assay: BSK_hDFCGF_TIMP2: BioMAP Diversity Plus: hDFCGF Assay for TIMP metallopeptidase inhibitor 2 (TIMP2) Biomarker Activity (AID 2284289); conditions: primary human foreskin fibroblasts
In short: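 Primary human foreskin fibroblasts in the hDFCGF system, dosed for 24 h; TIMP-2 level measured by ELISA, fitted in the positive direction against DMSO; cytotoxicity checked in parallel by sulforhodamine B total protein staining.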

[2] = BSK_IMphg_SRB: Viability Assessment in the BioMAP Diversity Plus: IMphg Assay (AID 2284292); conditions: primary human endothelial cells with macrophages;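 further: measured one day after compound addition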
In short: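 SRB viability endpoint: cultures of human endothelial cells plus macrophages fixed with 10% TCA, stained with 0.1% SRB, read at 560 nm 24 h post-dosing. Only gain-of-signal fitted, relative to DMSO.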

[3] = read-out: Macrophage colony-stimulating factor (MCSF), CSF1 (gene 1435); assay: BSK_IMphg_MCSF: BioMAP Diversity Plus: IMphg Assay for Macrophage colony-stimulating factor (MCSF) Biomarker Activity (AID 2284293); conditions: primary human endothelial cells with macrophages
In short: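 M-CSF was measured by ELISA in human venular endothelial cell/macrophage co-cultures dosed for 24 hours. Sulforhodamine B staining of parallel cultures assessed cytotoxicity; data fitted against DMSO baseline.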

[4] = BSK_IMphg_SRB.Mphg: Macrophage Viability Assessment in the BioMAP Diversity Plus: IMphg Assay (AID 2284295); conditions: primary human endothelial cells with macrophages
In short: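 Cytotoxicity read-out: parallel cultures fixed with 10% TCA, stained with 0.1% sulforhodamine B, read at 560 nm. System combines venular endothelium and macrophages; sampled 24 h post-dosing, fitted positively relative to DMSO control.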

[5] = read-out: Thrombomodulin, THBD (gene 7056); assay: BSK_LPS_Thrombomodulin: BioMAP Diversity Plus: LPS Assay for Thrombomodulin Biomarker Activity (AID 2284296); conditions: primary human HUVEC with PBMC
In short: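 Thrombomodulin on the surface of LPS-activated endothelial/PBMC co-cultures was quantified by ELISA at 24 hours post-dosing, with DMSO as baseline. Parallel SRB total-protein staining flagged overt cytotoxicity.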

CD69, CD69 (gene 969) = assay: BSK_LPS_CD69: BioMAP Diversity Plus: LPS Assay for CD69 Biomarker Activity (AID 2284303); conditions: primary human HUVEC with PBMC
In short: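 CD69 surface levels were read by ELISA after 24 h chemical treatment of an LPS-stimulated HUVEC plus PBMC co-culture; positive-direction fit against DMSO vehicle.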

IYD (gene 389434) = assay: CCTE_GLTED_hIYD: CCTE's human Iodotyrosine Deiodinase (xIYD) Inhibition Assay, Great Lakes Toxicology and Ecology Division (GLTED) Lab (AID 2284317; active means hit-call score of the fitted dose curve at least 0.9, where 1 is the maximum;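 further: cell-free human IYD enzyme made in baculovirus insect cells; iodide freed from monoiodotyrosine measured by cerium arsenite color change at 420 nm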)
In short: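 Iodide liberated from monoiodotyrosine by baculovirus-expressed human IYD over 3 h was determined colorimetrically (Sandell-Kolthoff, 420 nm) after Dowex separation; inhibition is loss of signal versus DMSO.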

Measured: AC50

NCC(F)(F)C(F)(F)C(F)(F)C(F)(F)C(F)(F)C(F)(F)C(F)(F)C(F)(F)F
not listed: IYD (gene 389434)
inactive: all other assays above

O=C(O)C(F)(F)C(F)(F)C(F)(F)OC(F)(F)F
not listed: IYD (gene 389434)
inactive: all other assays above

NC(O)(C(F)(F)F)C(F)(F)F
inactive: [1] | [2] | [3] | [4] | [5] | CD69, CD69 (gene 969)
active: CD69, CD69 (gene 969) 1.45 µM

CCCCCCCC/C=C\CCCCCCCC(=O)N(C)CC(=O)O
active: IYD (gene 389434) 58.2 µM

NCC(F)(F)C(F)(F)C(F)(F)C(F)(F)C(F)(F)C(F)(F)F
not listed: IYD (gene 389434)
inactive: all other assays above

CCCCCCCC/C=C\CCCCCCCC(=O)OCC(O)CO (configuration not stated)
active: IYD (gene 389434) 68.1 µM
